CYP2C9 inhib – human CYP2C9 inhibition; P11712; CYP2C9 Supersomes, luciferin-H conversion, luminescence; inhibition, % at 5 µM; hit rate 20% among 96,000; AID 777;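 active means blocking of liver enzyme CYP2C9 beyond about 50% at 5 µM, limit read from the data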
CYP2C19 activ – activators of human cytochrome P450 2C19. P33261. recombinant CYP2C19, luciferin-H EGE luminescence; stronger effect = higher value; 0 = fully inhibited enzyme, 1 = untreated enzyme. activation factor at 5 µM. 96,000 tested, under 10 active;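 active means activation factor of at least 2 at 5 µM in the primary screen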
Target sequence (P33261 whole entry, looked up): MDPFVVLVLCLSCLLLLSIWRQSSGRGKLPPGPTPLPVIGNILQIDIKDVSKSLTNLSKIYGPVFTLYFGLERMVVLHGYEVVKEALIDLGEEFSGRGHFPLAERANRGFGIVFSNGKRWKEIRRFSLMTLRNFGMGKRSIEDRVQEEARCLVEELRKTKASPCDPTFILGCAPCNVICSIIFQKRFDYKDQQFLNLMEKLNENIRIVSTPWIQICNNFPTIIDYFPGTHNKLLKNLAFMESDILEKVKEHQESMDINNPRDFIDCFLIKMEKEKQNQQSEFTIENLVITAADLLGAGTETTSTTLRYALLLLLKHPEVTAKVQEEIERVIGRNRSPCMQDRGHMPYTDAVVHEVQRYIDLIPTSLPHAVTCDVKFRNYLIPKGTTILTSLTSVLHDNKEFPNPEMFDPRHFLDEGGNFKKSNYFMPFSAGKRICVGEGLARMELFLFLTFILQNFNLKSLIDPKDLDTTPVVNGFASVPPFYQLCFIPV
CYP2C19 inh – human CYP2C19 inhibition | P33261 | CYP2C19 Supersomes, luciferin-H EGE luminescence, 30 min | inhibition, % at 5 µM | hit rate 21% among 96,000 | AID 778;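 active means CYP2C19 inhibition above a set limit at 5 µM in the primary screen, cut at about 50% in these data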
E-sel TNF inh – blocks E-selectin expression induced by TNF alpha | HUVEC TNFa-induced E-selectin immunofluorescence, high content | inhibition, % at 2 µM | hit rate 0.71% among 120,000 | AID 1246;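 active means inhibition above the batch mean plus 3 SD, and confirmed as a hit on visual image review, cut at about 43% in these data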
cytoskel mod – cytoskeleton assembly modification; HUVEC TNFa F-actin phalloidin imaging, high content; inhibition, % at 2 µM; hit rate 0.18% among 91,000;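 active means inhibition above the batch mean plus 3 SD and confirmed as a hit by visual image inspection, cut at about 30% in these data, passing the limit was not always enough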
CYP2C9 act – increases human cytochrome P450 2C9 activity; P11712; recombinant CYP2C9, luciferin-H conversion, luminescence; stronger effect = higher value; factor 1 = untreated enzyme, 0 = blocked; activation factor at 5 µM; hit rate 1.4% among 96,000; AID 1024;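 active means activation factor of 2 or more for CYP2C9 at a 5 µM dose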
Hits are given with their value; . = inactive; / = not tested or not shown. Rows were chosen to be rich in hits. Some 22% of all compounds tested hit in one or more screens of this group.

SMILES	CYP2C9 inhib	CYP2C19 activ	CYP2C19 inh	E-sel TNF inh	cytoskel mod	CYP2C9 act
CCOc1ccccc1N1Cc2cc(C)c(C)cc2C1	.	.	54	/	.	.
CCOc1cc(S(=O)(=O)NCc2ccc(OC)cc2)c(OCC)cc1-n1cnnn1	85	.	.	/	.	.
CCOC(=O)C1CCN(C(=O)c2c(-c3c(Cl)cccc3Cl)noc2C)CC1	79	.	70	.	.	.
COc1cccc(NC(=O)Cn2nnc(-c3ccccc3N)n2)c1	.	.	52	/	/	.
NS(=O)(=O)c1cccnc1Nc1c(Cl)cccc1Cl	.	.	60	.	.	.
O=C(CCC(=O)c1cccs1)NCc1ccc(F)cc1	.	.	72	.	.	.
CCOc1cc(S(=O)(=O)n2nc(C)cc2C)ccc1F	.	.	73	.	.	.
COC(=O)C1CCN(C(=O)/C=C/c2ccccc2)CC1	/	/	/	.	/	/
COc1ccccc1NC(=S)N1CCC(NC(=O)c2ccco2)CC1	/	/	/	.	/	/
CCCC(C)NC(=O)c1ccc(F)cc1 (stereo not given)	.	.	.	.	.	.
O=C(CCC(=O)OCC(=O)c1ccccc1)NC1CCCCC1	.	.	.	.	.	.
CCn1c(SCC(=O)N2c3ccccc3CC2C)nnc1-c1ccco1 (stereo not given)	/	/	/	.	.	/
O=C(O)CC(C(=O)O)n1nc(-c2ccccc2)cc1-c1ccccc1 (stereo not given)	.	.	.	.	/	.
CCOC(=O)c1c(-c2ccc(C)cc2)csc1NC(=O)c1ccc(N2C(=O)CCC2=O)cc1	/	/	/	.	/	/
C/C(N)=C(/C#N)C(=O)CN1CCCCC1	.	.	.	.	.	.
Cc1nn(S(=O)(=O)c2cccs2)c(C)c1Sc1ccccc1	.	.	.	.	.	.
O=C(NCCC1=CCCCC1)C1CCN(C(=O)c2ccc(Cl)cc2)CC1	.	.	.	/	.	.
O=C(c1cc(-c2ccccc2Cl)on1)N1CCN(C(=O)c2ccco2)CC1	.	.	.	.	.	2.2
CCCC(c1nnnn1CC1CCCO1)N1CCN(c2cc(Cl)ccc2C)CC1 (stereo not given)	89	.	96	/	.	.
Cc1ccc(S(=O)(=O)/N=C2\C(=O)c3ccccc3C([O-])=C2n2cc[n+](CCC(C)C)c2)cc1	52.6	.	.	.	.	.
CCN(CCC#N)c1ccc(/C=N/Nc2nc(C)cc(=O)[nH]2)c(C)c1	/	/	/	.	/	/
Cn1c(C(=O)NCc2cccs2)cc2oc3ccccc3c21	78.9	.	51.0	/	/	.
Cc1ccc(SCCC(=O)N2CCC(C(N)=O)CC2)cc1	.	.	.	.	.	.
COc1cc(C(=O)NCc2ccco2)cc(OC)c1OC	.	.	.	.	.	.
CCOC(=O)C1=C(C)NC(C)=C(C(=O)OCC)C1C(=O)OCC(=O)N1CCC(C)CC1	.	.	.	.	.	.
SMILES	CYP2C9 inhib	CYP2C19 activ	CYP2C19 inh	E-sel TNF inh	cytoskel mod	CYP2C9 act
COc1ccc2nc(NC(=O)C3CCCN(S(=O)(=O)c4cccc5nonc45)C3)sc2c1 (stereo not given)	/	/	/	.	.	/
O=C(Nc1ccc(Cl)cc1)OCCn1nnnc1C(c1ccccc1)N1CCOCC1 (stereo not given)	65	.	.	.	.	.
Cc1cc2ccccc2n1CCNC(=O)C(C)C	.	.	50.4	.	/	.
Cc1ccc(C(=O)Nc2ccccc2N2CCN(C(=O)C(C)C)CC2)cc1C	89	.	76	/	/	.
Cn1c(=O)c(C(=O)CSc2nncs2)c(N)n(Cc2ccccc2)c1=O	62	.	91	.	.	.
CC(=O)c1ccccc1NC(=O)COC(=O)CCCN1C(=O)c2cccc3cccc(c23)C1=O	/	/	/	.	/	/
CCOC(=O)C1=C(CC)OC(N)=C(C#N)C1c1cc(OC)ccc1OC (stereo not given)	97.7	.	82.3	94.5	/	.
Cc1cc(C)c(C#N)c(SCc2nnc(-c3ccccc3[N+](=O)[O-])o2)n1	/	/	/	.	/	/
O=C(NCc1ccc(Cl)cc1Cl)c1ccccn1	.	.	99	.	.	.
COc1cc2c(cc1OC)C(C(=O)Nc1ccccn1)C(c1cccnc1)N(C)C2=O (stereo not given)	.	.	.	.	.	.
COc1ccc(Cn2cnc3c([N+](=O)[O-])c(C)c(C)cc32)cc1	59	.	53	/	/	.
COc1ccc(-c2cc(-c3ccccc3O)[nH]n2)cc1	.	.	.	.	/	.
CN(CCCNC(=O)c1cn(C)c2ccc(S(=O)(=O)N(C)C)cc2c1=O)c1ccccc1	60	.	.	/	.	.
CCCC(O)(c1ccc(OC)cc1)C(CN1CCOCC1)c1ccccc1 (stereo not given)	/	/	/	.	/	/
COc1ccc(OCC(=O)N/N=C(\C)CC(=O)Nc2ccc(OC)cc2[N+](=O)[O-])cc1	/	/	/	.	/	/
CNc1nc(SC)nc2ccsc12	.	.	.	.	.	2.3
Cc1ccc2[nH]c(=O)c(CN(CCCN3CCOCC3)C(=O)Nc3cccc(Cl)c3)cc2c1	/	/	/	.	/	/
O=C(CCc1ccccc1)NC(NC(=S)Nc1ccc(Cl)cc1)C(Cl)(Cl)Cl (stereo not given)	92	.	.	/	.	.
O=C(CCc1ccccc1O)N/N=C/c1ccc(Sc2cccc3cccnc23)o1	99	.	.	.	/	.
COc1ccc(NC(=O)C2CCCN2S(=O)(=O)c2ccc3c(c2)CCC(=O)N3)cc1Cl (stereo not given)	65	.	.	.	/	.
COc1ccc(C(=O)CC(c2ccccc2)C2CCCCC2=O)cc1 (stereo not given)	73	.	.	.	/	.
CCC(Sc1nc2ccccc2s1)C(=O)Nc1nnc(C)s1 (stereo not given)	67	.	.	.	.	.
O=[N+]([O-])c1cccc(CN(CCO)Cc2ccccc2)c1	.	.	.	.	.	.
O=C(CSc1cccc(C(F)(F)F)c1)Nc1ccc(Cl)cc1Cl	.	.	96	.	.	.
O=C(Nc1cccc2ncccc12)C12CC3CC(CC(C3)C1)C2	.	.	.	.	.	.
SMILES	CYP2C9 inhib	CYP2C19 activ	CYP2C19 inh	E-sel TNF inh	cytoskel mod	CYP2C9 act
COc1ccc(CC(=O)OCC(=O)Nc2ccc(Cl)cn2)cc1	.	.	.	.	.	.
Cc1ccccc1OCc1nnc(SCC(=O)NCc2ccco2)n1C	/	/	/	.	/	/
CC(C)Cn1c(N)c(S(=O)(=O)c2cccs2)c2nc3ccccc3nc21	65	.	.	.	.	.
O=C(Nc1ccccc1-c1nnn(CC(=O)N2CCCc3ccccc32)n1)c1ccc(Cl)cc1	/	/	/	.	.	/
Cc1nnc(SCCc2ccccc2)[nH]c1=O	56	.	.	.	.	.
CCOC(=O)N1CCN(C(=O)COc2ccc(S(=O)(=O)Nc3ccc(OCC)cc3)cc2)CC1	51	.	.	.	.	.
Cc1cc(C)nc(/N=C(/NC(=O)Nc2ccc(Cl)c(Cl)c2)Nc2ccccc2)n1	/	/	/	.	/	/
O=C(Nc1ccccc1Br)C1CCC(=O)N1Cc1ccccc1Cl (stereo not given)	.	.	.	/	/	.
O=C(OCC(=O)N1CCN(C(=O)c2ccco2)CC1)c1ccccc1OCc1ccccc1	87	.	64	.	.	.
O=C(Nc1cccc2cccnc12)c1ccc(Br)o1	.	.	.	.	.	2.2

Assay outcomes: PubChem, several laboratories
